# In PubChem BioAssay (Tox21):
# A number with no mark means an inactive call. Records with an inconclusive call do not appear. A call without a number means that no potency is given here. Active and inactive are the calls of the source. Unless noted, the call rests on the fitted dose curve; in most records, active means well fitted curve in the direction sought with a large enough effect in the repeat runs; inconclusive means weak or mixed curves; inactive means no such curve, though single readings can be large; an effect the other way counts as inactive or inconclusive.
# Tests used:
# [1] = qHTS assay to identify small molecule agonists of the estrogen receptor alpha (ER-alpha) signaling pathway in the presence of an antagonist - cell viability counter screen (AID 1259386); further: series mostly up to about 92 µM; nearly all actives have a fitted effect of over 30% in size
# Method in brief: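 Compounds tested at 15 concentrations for 22 h at 37C alongside 10.0nM (final) ICI-182,780 antagonist, in VM7Luc4E2 cells grown in phenol red-free, charcoal-stripped medium. Viability read by CellTiter-Fluor fluorescence after 1 h reagent incubation.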
# [2] = target: Progesterone receptor (Homo sapiens) (UniProt P06401); experiment: qHTS assay to identify small molecule agonists of the progesterone receptor (PR) signaling pathway (AID 1346784; calls by dose curve; further: nearly all actives have a fitted effect of over 30% in size)
# Method in brief: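 Using charcoal-stripped serum (2%) to limit endogenous steroids, PR-UAS-bla HEK 293T cells received compounds for 16 hr at 37C after 6 hr plating; beta-lactamase FRET fluorescence was recorded following 2 hr substrate loading at room temperature.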
# [3] = target: Progesterone receptor (Homo sapiens) (UniProt P06401); experiment: qHTS assay to identify small molecule antagonists of the progesterone receptor (PR) signaling pathway (AID 1346795; active means well fitted inhibition curve with a large enough effect in the signal ratio in the repeat runs, not every such curve was filed as active; the % refers to the signal ratio; further: potency means the concentration at half of the fitted maximal effect)
# Method in brief: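 Inhibition of R5020-induced (1 nM final) beta-lactamase reporter signal in PR-UAS-bla HEK293T cells was scored by FRET fluorescence after overnight (16 hr) compound treatment.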
# [4] = qHTS assay to identify small molecule antagonists of the progesterone receptor (PR) signaling pathway - cell viability counter screen (AID 1346798); further: series mostly up to about 92 µM; nearly all actives have a fitted effect of over 50% in size
# Method in brief: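 ATP content as viability readout: CellTiter-Glo luminescence, 30 min room temperature, in PR-UAS-bla HEK293T cells after 16 hr compound/R5020 treatment at 37C and 5% CO2.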
# [5] = qHTS assay to identify small molecule agonists of the progesterone receptor (PR) signaling pathway - cell viability counter screen (AID 1346799; calls by dose curve; further: nearly all actives have a fitted effect of over 45% in size)
# Method in brief: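 Cytotoxicity in PR-bla HEK293T cells: 16 h compound, 37C; CellTiter-Glo added post-FRET read; luminescence after 30 min RT.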
# [6] = qHTS assay to identify small molecule agonists of the TGF-beta/Smad signaling pathway - cell viability counter screen (AID 1346829); further: top concentration of the series differs between compounds; nearly all actives have a fitted effect of over 45% in size
# Method in brief: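 HEK 293T SBE-bla line, 5 hr compound exposure at 37 C, multiplexed CellTiter-Glo viability read by luminescence.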
# [7] = qHTS assay to identify small molecule agonists of the TGF-beta/Smad signaling pathway (AID 1346859; active means well fitted activation curve with a large enough effect in the signal ratio in the repeat runs, not every such curve was filed as active; the % refers to the signal ratio; further: series mostly up to about 77 µM)
# Method in brief: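 Stable Smad binding element-beta-lactamase HEK 293T cells; 5 hr compound exposure at 37 C under 5% CO2; 2 hr room-temperature substrate step; fluorescence excited at 405 nm, collected at 460 nm and 530 nm.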
# [8] = target: Thyrotropin-releasing hormone receptor (Homo sapiens) (UniProt P34981); experiment: qHTS assay to identify small molecule agonists of the thyrotropin-releasing hormone receptor (TRHR) signaling pathway (AID 1346891; calls by dose curve;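 further: HEK293 cells expressing TRHR with calcium dye readout; series mostly up to about 58 µM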)
# Method in brief: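 In 1536-format, 1500 TRHR-Hek293 cells per well grew 18 h, took up calcium dye for 2 h at 37 °C, received compound, and were read kinetically; 15-point titrations, triplicates.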
# [9] = Caspase-3/7 induction in HepG2 cells by small molecules, qHTS assay (AID 1346978); further: nearly all actives have a fitted effect of over 15% in size
# Method in brief: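 Caspase-3/7 induction was measured by Caspase-Glo 3/7 luminescence (30 min, room temperature) after a 17 hr compound exposure of wild-type HepG2 cells seeded at 2,000 per well and pre-incubated 5 hr.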
# [10] = Caspase-3/7 induction in CHO-K1 cells by small molecules, qHTS cell viability counter screen (AID 1346979); further: nearly all actives have a fitted effect of over 35% in size
# Method in brief: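 To flag cytotoxic compounds, treated CHO-K1 wild-type cells were given CellTiter-Fluor at 16hr and read fluorescently after 1hr at 37C; the caspase-3/7 luminescence was measured in these same wells.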
# [11] = Caspase-3/7 induction in CHO-K1 cells by small molecules, qHTS assay (AID 1346980); further: nearly all actives have a fitted effect of over 15% in size
# Method in brief: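 Luminescent Caspase-Glo 3/7 read (30min, room temperature) quantified apoptosis induction. Cells were wild-type CHO-K1, treated with compound for 17hr at 37 C and 5% CO2.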
# [12] = Caspase-3/7 induction in HepG2 cells by small molecules, qHTS cell viability counter screen (AID 1346981); further: series mostly up to about 92 µM; nearly all actives have a fitted effect of over 30% in size
# Method in brief: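 CellTiter-Fluor fluorescence measured viability in the same wells used for Caspase-Glo 3/7. HepG2 (wild type) at 2,000 cells/well were pre-incubated 5 hr, dosed, and given reagent at 16 hr, with 1 hr further at 37C.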
# [13] = target: Nuclear receptor subfamily 1 group I member 2 (Rattus norvegicus) (UniProt Q9R1A7); experiment: Rat pregnane X receptor (rPXR) activation by small molecules, qHTS assay (AID 1346983); details: rPXR luciferase reporter cells, One-Glo luminescence, 24 h; max activation: stronger effect = higher value; further: nearly all actives have a fitted effect of over 20% in size; further: potency means the concentration at half of the fitted maximal effect
# Method in brief: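 Luminescent readout (One-Glo luciferase, 30 min room temperature) followed 24 hr compound treatment at 37 C of rPXR cells plated 2,000 per well and preincubated 5hr; qHTS format with compounds delivered in DMSO.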
# [14] = qHTS assay to identify small molecule antagonists of the TGF-beta/Smad signaling pathway - cell viability counter screen (AID 1346824); further: nearly all actives have a fitted effect of over 50% in size
# Method in brief: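 Cytotoxicity counter-screen run in the same wells as the beta-lactamase Smad reporter read: CellTiter-Glo luminescence after 30 min at room temperature. HEK 293T SBE-bla cells had 5 hr compound exposure at 37 C with TGF-beta1 (0.25 ng/mL stock).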
# [15] = Human pregnane X receptor (PXR) small molecule agonists, qHTS cell viability counter screen (AID 1346977); further: nearly all actives have a fitted effect of over 50% in size; further: potency means the concentration at half of the fitted maximal effect
# Method in brief: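 Readout is CellTiter-Fluor fluorescence from PXR-Luc HepG2 cells. Plated cells rested 5hr, then were treated with compounds for 24hr at 37C and 5% CO2, with reagent present during the last hour.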
# [16] = target: Thyrotropin-releasing hormone receptor (Homo sapiens) (UniProt P34981); experiment: qHTS assay to identify small molecule antagonists of the thyrotropin-releasing hormone receptor (TRHR) signaling pathway (AID 1346877; active means well fitted inhibition curve with a large enough effect in the repeat runs, not every such curve was filed as active; further: series mostly up to about 51 µM)
# Method in brief: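 Antagonist mode: after a 5 min room-temperature compound exposure, cells were stimulated with 1 nM (final) TRH. Dye-loaded TRHR-HEK293 cells were used, and calcium-dependent fluorescence was followed for 3 min, with 15-point titrations run in triplicate.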
# [17] = target: Nuclear receptor subfamily 1 group I member 2 (Homo sapiens) (UniProt O75469); experiment: Human pregnane X receptor (PXR) small molecule agonists, qHTS assay (AID 1346982); further: nearly all actives have a fitted effect of over 35% in size; further: potency means the concentration at half of the fitted maximal effect
# Method in brief: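 Agonist mode: luminescence from ONE-Glo after 24 h compound exposure at 37C in HepG2 cells carrying hPXR-responsive CYP3A4 luciferase, plated in charcoal-stripped serum medium 5 h beforehand.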
# [18] = target: Nuclear receptor subfamily 1 group I member 2 (Homo sapiens) (UniProt O75469); experiment: CYP3A4 induction through human pregnane X receptor (PXR) by small molecules, qHTS assay (AID 1346984); further: nearly all actives have a fitted effect of over 40% in size; further: potency means the concentration at half of the fitted maximal effect
# Method in brief: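 Read-out is luminescence after One-Glo addition, following a 3 hr, 37C incubation with Luciferin-IPA CYP3A4 substrate (3uM final). Before that, compounds were on DPX-2 cells (HepG2 co-transfected with PXR element plus CYP3A4-promoter luciferase) for 24 hr at 37C.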
# [19] = target: Nuclear receptor subfamily 1 group I member 2 (Homo sapiens) (UniProt O75469); experiment: Human pregnane X receptor (PXR) activation by small molecules, qHTS assay (AID 1346985); further: nearly all actives have a fitted effect of over 40% in size; further: potency means the concentration at half of the fitted maximal effect
# Method in brief: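 DPX-2 cells (HepG2 co-transfected with a PXR response element and a CYP3A4-promoter luciferase construct) were seeded at 2,000 per well, rested 5 hr at 37C, then exposed to DMSO-dissolved compounds for 24 hr. Activation was read as luciferase luminescence.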
# Chain of Thyrotropin-releasing hormone receptor (Homo sapiens) (P34981 whole entry, looked up): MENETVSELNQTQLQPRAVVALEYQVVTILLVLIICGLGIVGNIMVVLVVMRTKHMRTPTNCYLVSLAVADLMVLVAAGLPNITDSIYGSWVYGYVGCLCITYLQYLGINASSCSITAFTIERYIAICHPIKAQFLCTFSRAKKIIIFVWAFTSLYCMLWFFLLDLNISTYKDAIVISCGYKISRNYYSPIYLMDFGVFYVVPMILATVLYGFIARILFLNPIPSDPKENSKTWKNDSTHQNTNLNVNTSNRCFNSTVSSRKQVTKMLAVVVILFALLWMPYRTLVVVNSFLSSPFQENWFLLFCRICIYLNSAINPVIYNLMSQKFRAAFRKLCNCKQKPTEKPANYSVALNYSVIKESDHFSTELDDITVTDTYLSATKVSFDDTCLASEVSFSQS
# Chain of Nuclear receptor subfamily 1 group I member 2 (Rattus norvegicus) (Q9R1A7 whole entry, looked up): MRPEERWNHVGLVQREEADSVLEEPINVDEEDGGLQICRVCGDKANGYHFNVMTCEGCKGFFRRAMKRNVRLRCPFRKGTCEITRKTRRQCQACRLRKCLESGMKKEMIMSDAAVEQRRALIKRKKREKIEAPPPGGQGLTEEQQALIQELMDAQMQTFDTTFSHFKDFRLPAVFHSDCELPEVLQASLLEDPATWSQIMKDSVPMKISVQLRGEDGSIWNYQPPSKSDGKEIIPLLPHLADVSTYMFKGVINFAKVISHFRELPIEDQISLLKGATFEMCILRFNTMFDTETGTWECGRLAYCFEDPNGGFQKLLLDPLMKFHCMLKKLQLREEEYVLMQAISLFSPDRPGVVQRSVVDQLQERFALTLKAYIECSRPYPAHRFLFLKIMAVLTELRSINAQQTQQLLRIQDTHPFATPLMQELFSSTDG
# Chain of Nuclear receptor subfamily 1 group I member 2 (Homo sapiens) (O75469 whole entry, looked up): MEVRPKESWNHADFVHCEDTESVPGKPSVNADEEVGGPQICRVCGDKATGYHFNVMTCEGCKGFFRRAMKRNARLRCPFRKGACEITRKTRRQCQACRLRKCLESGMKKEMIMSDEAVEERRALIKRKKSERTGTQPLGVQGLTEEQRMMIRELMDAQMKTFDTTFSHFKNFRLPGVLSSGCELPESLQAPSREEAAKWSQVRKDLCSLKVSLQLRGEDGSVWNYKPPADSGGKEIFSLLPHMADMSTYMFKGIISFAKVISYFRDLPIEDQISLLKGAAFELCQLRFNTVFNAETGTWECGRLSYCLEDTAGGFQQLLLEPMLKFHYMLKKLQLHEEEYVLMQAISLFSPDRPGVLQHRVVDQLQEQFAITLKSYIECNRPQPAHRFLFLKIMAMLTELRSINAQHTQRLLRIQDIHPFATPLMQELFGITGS
# Chain of Progesterone receptor (Homo sapiens) (P06401 whole entry, looked up): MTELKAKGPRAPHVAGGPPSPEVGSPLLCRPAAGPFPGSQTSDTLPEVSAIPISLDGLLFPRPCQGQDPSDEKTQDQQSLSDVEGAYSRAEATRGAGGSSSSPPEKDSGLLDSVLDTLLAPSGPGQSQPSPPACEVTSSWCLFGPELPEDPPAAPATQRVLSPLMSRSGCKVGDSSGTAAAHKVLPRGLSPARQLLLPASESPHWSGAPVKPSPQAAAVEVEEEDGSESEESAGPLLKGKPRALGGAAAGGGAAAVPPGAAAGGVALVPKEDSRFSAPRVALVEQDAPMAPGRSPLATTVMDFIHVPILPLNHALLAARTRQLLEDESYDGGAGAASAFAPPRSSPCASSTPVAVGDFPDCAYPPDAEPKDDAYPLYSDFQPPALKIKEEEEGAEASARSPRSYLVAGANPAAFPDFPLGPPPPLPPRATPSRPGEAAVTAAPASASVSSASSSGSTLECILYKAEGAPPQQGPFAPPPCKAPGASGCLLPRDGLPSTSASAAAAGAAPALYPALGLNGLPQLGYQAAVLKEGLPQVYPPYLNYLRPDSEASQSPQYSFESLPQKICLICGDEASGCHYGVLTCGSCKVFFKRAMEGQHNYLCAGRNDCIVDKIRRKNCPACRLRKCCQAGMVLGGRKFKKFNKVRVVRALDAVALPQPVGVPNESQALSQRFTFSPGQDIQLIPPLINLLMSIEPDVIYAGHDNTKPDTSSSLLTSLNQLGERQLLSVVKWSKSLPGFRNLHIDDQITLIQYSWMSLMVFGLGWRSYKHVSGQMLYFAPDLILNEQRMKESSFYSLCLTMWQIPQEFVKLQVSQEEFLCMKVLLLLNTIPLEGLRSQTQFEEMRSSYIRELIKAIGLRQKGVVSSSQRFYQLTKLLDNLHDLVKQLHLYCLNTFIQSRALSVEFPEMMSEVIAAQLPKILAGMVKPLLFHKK
SMILES,outcome [1],Potency [2],Potency [3],Potency [4],Potency [5],outcome [6],outcome [7],outcome [8],outcome [9],Potency [10],outcome [11],outcome [12],max activation [13] [%],outcome [14],Potency [15],outcome [16],Potency [17],Potency [13],Potency [18],Potency [19]
O=C1C(CCS(=O)c2ccccc2)C(=O)N(c2ccccc2)N1c1ccccc1 (centres undefined),inactive,inactive,inactive,inactive,inactive,inactive,inactive,inactive,inactive,inactive,inactive,inactive,-2.19,,,,,,,
C(=C(c1ccccc1)c1ccccc1)c1ccccc1,inactive,inactive,12.2 µM (active),inactive,,inactive,inactive,inactive,inactive,inactive,inactive,inactive,,inactive,inactive,,,,,
CCCC(=O)O[C@]1(C(=O)CCl)[C@@H](C)C[C@H]2[C@@H]3CCC4=CC(=O)C=C[C@]4(C)[C@@]3(F)C(=O)C[C@@]21C,inactive,,,,,inactive,inactive,inactive,inactive,,inactive,inactive,,inactive,inactive,inactive,2.11 µM (active),1 µM (active),631 nM (active),11.2 µM (active)
NC(=O)Nc1nc2ccccc2[nH]1,inactive,inactive,inactive,inactive,inactive,inactive,inactive,,inactive,inactive,inactive,inactive,,inactive,inactive,,inactive,,,
O=[N+]([O-])c1ccc(Oc2ccc([N+](=O)[O-])cc2)cc1,inactive,inactive,3.94 µM (active),,,inactive,inactive,,inactive,inactive,inactive,inactive,,inactive,inactive,,inactive,,,
Cc1ccccc1C(=O)O,inactive,inactive,inactive,inactive,inactive,inactive,inactive,,inactive,,inactive,,,inactive,,,30.1 µM (active),,,
O=C(O)/C=C/c1ccc(/C=C/C(=O)O)cc1,inactive,inactive,inactive,inactive,,inactive,inactive,inactive,inactive,inactive,inactive,inactive,,inactive,inactive,,inactive,,,
CN(C)C(=O)C(CCN1CCC(O)(c2ccc(Cl)cc2)CC1)(c1ccccc1)c1ccccc1,inactive,inactive,,inactive,inactive,inactive,,inactive,,,inactive,,,inactive,23.7 µM (active),inactive,inactive,,,
OC/C=C/c1ccccc1,inactive,inactive,inactive,inactive,inactive,inactive,inactive,,inactive,inactive,inactive,inactive,-5.54,inactive,inactive,,inactive,,inactive,inactive
